MITF inh: inhibitors of MITF, primary screen, MITF inhibitor project, cell-based, luminescence | TRPM1 promoter luciferase, 24 h | inhibition, % (test concentration not listed) | actives 0.28% (n = 37,000) | AID 2240, 2010; in the data active = inhibition above about 85%; inconclusive = no clear call, values can overlap the other calls; inactive = below about 68%;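 note: human melanocyte line stably carrying TRPM1 promoter luciferase reporter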
BJeLR viability: BJeLR cell viability loss, primary screen, luminescence, CellTiterGlo ATP; actives 0.64% (n = 30,000); viability loss activity score, % (test concentration not listed); BJeLR fibroblasts viability, 48 h; HRASV12, hTERT and SV40 LT/ST transformed; in the data active = viability loss activity score above about 50%; inconclusive = no clear call, values can overlap the other calls; inactive = below about 35%;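 note: higher score means fewer live cells and less ATP luminescence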
YB-1 expression: inhibitors of YB-1 gene expression, primary screen, cell-based, fluorescence; delta delta Cp (YB-1 minus CDIP) (no concentration beside the values); U2OS, qRT-PCR YB-1 vs CDIP delta delta Cp, 16 h; stronger effect = higher value; zero = DMSO, each unit about twofold; AID 434959, 2010; actives 0.37% (n = 30,000);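 active = delta delta Cp rounded down to an integer at or above 3, about 3 SD of DMSO wells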;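 note: higher means less YB-1 transcript or more CDIP transcript relative to DMSO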
ROS inducer: ROS inducers in U2OS cancer cells, primary screen, cell-based, H2DCF-DA fluorescence. U2OS ROS induction. ROS induction (% of piperlongumine), % at 10 µM. actives 2% (n = 46,000); in the data active = ROS induction above about 79%, passing the limit was not always enough; inconclusive = no clear call, values can overlap the other calls;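 note: 0% = DMSO vehicle median and 100% = reference compound median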
* = called active by the depositor; u = inconclusive; x = no result shown. The list is not random: actives were taken first. Their share in the collection is about 2.5%.

SMILES	MITF inh	BJeLR viability	YB-1 expression	ROS inducer
CCOC(=O)CCc1c(C)c(C#N)c2nc3ccccc3n2c1Cl	x	88*	x	x
Clc1ccc(C2=NN=C(N3CCCC3)SC2)cc1	81	33	-0.4	5
C[C@H](CO)N1C[C@H](C)[C@H](CN(C)S(C)(=O)=O)Oc2c(NC(=O)c3cnccn3)cccc2C1=O	-10	0	4.7*	-8
c1ccc(CN(CCN(Cc2ccccn2)Cc2ccccn2)Cc2ccccn2)nc1	88*	110*	-0.37	-2
C[C@H](CO)N1C[C@H](C)[C@H](CN(C)C(=O)Nc2ccc(F)cc2)Oc2c(NC(=O)Nc3ccccc3)cccc2C1=O	3	-1	-0.39	-3
CC(C)(C)NC(=O)c1ccc2c3c(onc13)-c1ccccc1C2=O	30	2	-0.49	245*
C=CCn1c2ccccc2c2nnc(SCC(=O)c3ccc(Cl)cc3)nc21	48	x	x	70
O=C1CSc2ccc(C(=O)NCC3COc4ccccc4O3)cc2N1 (stereo not drawn)	x	0	x	-2
COc1ccc(NC(=O)N(C)C[C@H]2Oc3ccc(NC(=O)Cc4ccccc4)cc3CC(=O)N([C@@H](C)CO)C[C@@H]2C)cc1	4	x	0.18	100*
Cc1ccc(/C=N/N(C)S(=O)(=O)c2ccc(C)cc2)cc1	67	6	-0.31	95*
Cc1cc(C(=O)Nc2cccc3c2O[C@@H](CN(C)S(=O)(=O)c2cccs2)[C@@H](C)CN([C@@H](C)CO)C3=O)n(C)n1	-12	-9	0.72	1
CCOc1ccc2nc(N3CCCCC3)sc2c1	x	14	x	x
COc1ccccc1C1CC(=O)Nc2cc3c(cc21)CCC3 (stereo not drawn)	x	51*	x	x
CC(C)(C)c1ccc(S(=O)(=O)N2CCN(c3ccc([N+](=O)[O-])c(NCc4cccnc4)c3)CC2)cc1	28	x	x	98*
N#Cc1c(C(F)(F)F)cc(-c2cccs2)nc1S/C=C/C(=O)c1ccccc1	5	57*	0.25	126*
C=CCNC(=O)[C@H]1[C@@H]2C(=O)O[C@@H](c3ccccc3)[C@@H](c3ccccc3)N2[C@@H](c2ccc(OCCO)cc2)[C@]12C(=O)N(C(=O)OCCOC)c1ccc(C#CC3(O)CCCCCC3)cc12	x	x	0.14	105*
CCOC(=O)c1ccc(Nc2c(C(=O)OCC)cnc3ccccc23)cc1	x	4	x	99*
C[C@@H]1CN([C@H](C)CO)C(=O)Cc2cc(NC(=O)C3CC3)ccc2O[C@@H]1CN(C)Cc1ccc(Cl)c(Cl)c1	9	x	-0.23	164*
C=CCSc1ncnc2c1sc1nc(N3CCOCC3)c3c(c12)CCCC3	x	2	x	x
O=C(O)CSc1c[nH]c2ccccc12	43	x	x	x
COc1ccccc1CNC(=O)Cn1cnc2ccc(S(=O)(=O)N3CCC(C)CC3)cc2c1=O	x	7	x	x
O=C(CCc1ccccc1)Nc1ccc(C(=O)OC2CCCCC2)cc1	x	1	x	-6
C[C@@H]1CN([C@H](C)CO)C(=O)c2cc(NC(=O)C3CCCCC3)ccc2O[C@H]1CN(C)S(=O)(=O)c1cn(C)cn1	-13	0	-0.2	-8
c1ccc(-c2nc(N3CCCCCC3)c3ccccc3n2)cc1	x	0	x	65
COc1cc(NC(=O)c2ccc(CSC3CCCCC3)cc2)cc(OC)c1OC	x	0	x	135*
SMILES	MITF inh	BJeLR viability	YB-1 expression	ROS inducer
CN(C)C(=S)N(C#N)c1nc(N(C)C)nc(N(C)C)n1	x	-5	x	x
Cc1ccc2c(c1)C1CN(C)CCC1N2C(=O)Cn1nnc(-c2ccccc2C)n1 (stereo not drawn)	x	3	x	x
COc1ccc(S(=O)(=O)N(C)C[C@H]2Oc3ccc(NS(=O)(=O)c4c(C)noc4C)cc3CC(=O)N([C@H](C)CO)C[C@H]2C)cc1	4	x	-0.26	8
C[C@H]1CN([C@@H](C)CO)C(=O)c2cc(NC(=O)Nc3ccc4c(c3)OCO4)ccc2O[C@@H]1CN(C)Cc1ccc(C(F)(F)F)cc1	7	0	0.061	94*
C[C@H]1CN([C@@H](C)CO)C(=O)c2cccc(NS(=O)(=O)c3ccc(F)cc3)c2O[C@@H]1CN(C)Cc1ccc(-c2ccccc2)cc1	19	-1	0.29	105*
C[C@@H]1CN([C@@H](C)CO)C(=O)c2cc(NC(=O)Cc3ccccc3)ccc2O[C@H]1CN(C)C(=O)Nc1ccc(C(F)(F)F)cc1	-1	1	-0.31	9
CC(=O)OC(C(=O)N1CCN(C(c2ccccc2)c2ccccc2)CC1)c1ccccc1 (stereo not drawn)	x	-1	x	x
C[C@H]1CN([C@@H](C)CO)C(=O)c2cc(NC(=O)C3CCCCC3)ccc2O[C@@H]1CN(C)Cc1ccc(-c2ccccc2)cc1	13	-1	-0.24	u
CCOC(=O)c1ccc(NC(=O)Cn2cnc3ccccc3c2=O)cc1	6	x	x	x
O=C(Cn1c(-c2cccs2)cc2ccccc21)NC1CCCCC1	x	-1	x	115*
CCOc1ccccc1C1C(C(=O)N2CCOCC2)=C(C)Nc2nc3ccccc3n21 (stereo not drawn)	x	1	x	x
CCc1ccc2nc(N3CCC(C(=O)NC4CCCCC4)CC3)sc2c1	x	-2	x	18
C[C@@H]1CN([C@@H](C)CO)C(=O)c2cc(NC(=O)Cc3ccccc3)ccc2O[C@@H]1CN(C)C(=O)Nc1ccc(C(F)(F)F)cc1	16	x	0.34	94*
Cn1cc(C2=C(c3cn(CCCSC(=N)N)c4ccccc34)C(=O)NC2=O)c2ccccc21	68	56*	0.53	76*
Cc1cccc(C2Sc3ccccc3N=C3c4ccccc4C(=O)C32)c1 (stereo not drawn)	64	0	0.085	106*
C[C@@H]1CCCCO[C@H](CN(C)S(=O)(=O)c2ccc(F)cc2)[C@@H](C)CN([C@H](C)CO)C(=O)c2cc(NS(=O)(=O)c3ccc(F)cc3)ccc2O1	18	x	0.099	37
COc1ccc(S(=O)(=O)N(C)C[C@H]2OCCCC[C@@H](C)Oc3ccc(NS(=O)(=O)c4cccs4)cc3C(=O)N([C@H](C)CO)C[C@@H]2C)cc1	-1	x	-17	-3
C[C@@H]1CN([C@H](C)CO)C(=O)c2cccc(NC(=O)c3nc4ccccc4s3)c2O[C@H]1CN(C)Cc1ccc(C(=O)Nc2ccccc2N)cc1	40	x	-0.27	150*
CC(C(=O)N1CCN(c2ccc(F)cc2)CC1)N1C(=O)c2ccccc2C1=O (stereo not drawn)	x	1	x	x
C[C@H]1CC[C@@H]2[C@@H](C(=O)c3c(O)c([C@]4(O)CC[C@@H](O)[C@H]5O[C@H]54)cn(O)c3=O)[C@@H](C)C=C[C@H]2C1	67	53*	1.7	-6

High-throughput results as filed in PubChem.
